From PubChem BioAssay (NCI) come the findings set out here.

About 83,000 compounds went through this panel and 20% of them were active in at least one assay; those are over-represented in the sample as a whole.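 96-well plates, one dose, 48 hours. Percent growth reported; active if below 10.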 A number with no mark means an inactive call. The source made the active and inactive calls.

In the assay the test system is KM12 colon. Description: NCI-60 one-dose screen, 48 h (100 = growth as untreated, 0 = no growth, -100 = all killed). The following applies: 10 µM unless noted.
Consider `C=CCNc1nc(NN2C(=O)c3cccc4cccc(c34)C2=O)nc(-n2cnc3ccccc32)n1`, for which the growth was 18.6%. `Nc1ccc2c(c1)c(N)nn2C(=O)Nc1ccc(Cc2ccccc2)cc1`: the growth was 65.3%. As to `COC(=O)c1ccc(CSc2nnc(-c3c(C)nc4ccc(C)cn34)o2)cc1`, the growth was 110%. Next, `Cc1cc(O)c(C2=NN(c3ccc(S(N)(=O)=O)cc3)C(c3ccccc3Cl)C2)cc1Cl` (centres undefined): -37% (active); `Cc1ccc(Cc2cnc(NC(=O)c3ccc4noc(-c5ccccc5)c4c3)s2)cc1`: 91.3%; `Cn1cc(-c2csc(-c3cccc(F)c3)n2)c2cccnc21`: -70% [100 µM] (active).

Regarding `COc1c(CCC[P+](c2ccccc2)(c2ccccc2)c2ccccc2)cc2c(c1OC)OCO2`, the growth was 4.98% (active). The same measure for `Cc1ccc(Nc2nc(N)nc(CSCC(=O)NN)n2)cc1`: 98.1%. As to `O=C(N/N=C/c1ccncc1)c1ccc(C(F)(F)F)nc1Nc1cccc(C(F)(F)F)c1`, the growth is 20.9%. For the compound `COc1cc2c(cc1-c1c(C)noc1C)ncc1nc(C3CCC(F)(F)CC3)n(C3CCC(OC(F)F)CC3)c12` (centres undefined), the growth was 51.4%.

Regarding `O=c1[nH][n+](-c2ccc(Cl)cc2)no1`, the growth was 31.3%. With `O=C(CCc1nnc(CN(c2ccccc2)c2ccccc2)o1)c1nc2ccccc2[nH]1`, the growth is 99.8%. In the case of `Cc1cccc(Cc2cnc(NC(=O)c3ccc4nnsc4c3)s2)c1`, the growth was 77.9%. Regarding `Cc1ccc(C(=O)COc2cccc(/C=C3\Oc4ccccc4C3=O)c2)cc1`, the growth is 100%.
